From PubChem
Methyltransferases: Primary Screen for Target Class Profiling of Small Molecule Inhibitors of Methyltransferases; 25,000 tested, 3.9% active; purified enzyme, MTase-Glo SAH luminescence; active compounds read low; AID 1745853, 2022; calls only at 40 µM; call rule not given here
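Each enzyme was reacted with SAM and its substrate, with compounds tested once at 40 uM; SAH formed was read by MTase-Glo luminescence.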
MTase-Glo counter: detection enzyme interference, methyltransferase counter-screen; shares compounds with Methyltransferases; MTase-Glo coupled enzymes, SAH conversion luminescence, no MTase; Potency, µM (doses to about 57.3 µM), without a hit: top-dose activity change, negative = inhibition, usual class: inhibitors; 180 tested, 6% active; AID 1745851; active means well fitted inhibition curve with a large enough effect; further: potency means the concentration at half of the fitted maximal effect
An asterisk follows results filed as active; i = inactive; + = active, no number; [ ] = dose if it differs, or a comment. Only a selection was taken, and hits are over-represented in it overall. On the % scale 0 is the no-effect control and ±100 the full control effect.

SMILES	Methyltransferases	others
C=CCNC(=O)c1cnn2c1CN(C(=O)OCc1ccccc1)CC2	i
COc1ccc(OC)c(CN2CCNc3cc(-c4ccnc(C)c4)ncc3C2)c1	+	MTase-Glo counter=4%[85.7 µM]
CCOCCCNC(=O)C1(C)Cn2c(ccc2-c2ccco2)C(=O)N1c1ccc(OC)cc1 (configuration not stated)	i
Cc1noc2c(N3CCOCC3)cc(-c3cccs3)nc12	+	MTase-Glo counter=2%[85.7 µM]
CC1(C(=O)NC2CCCCC2)Cn2c(ccc2-c2ccco2)C(=O)N1CCCN1CCCCC1 (configuration not stated)	i
N#Cc1cc(CN2CCCC(C(=O)Nc3cccc(-c4ccc(F)cc4)c3)C2)c[nH]1 (configuration not stated)	+	MTase-Glo counter=-5%
Cc1ccc(Cn2c(=O)c3ccccc3n3c(-c4cc(Br)cs4)nnc23)cc1	i
CC1(C(=O)NC2CCCCCC2)Cn2c(ccc2-c2ccco2)C(=O)N1Cc1ccc(F)cc1 (configuration not stated)	i
CN(CCO)C[C@@H]1CN(C(=O)CCc2nc3ccc(F)cc3[nH]2)C[C@@H]1CO	i
O=c1c2ccccc2n2c(SCc3ccccc3)nnc2n1Cc1ccccc1	i
COC1CC/C=C(\C)C(=O)Nc2cc(O)cc(c2)CC(C)CC(OC)C(O)C(C)/C=C(\C)C1OC(N)=O (configuration not stated)	i
OCC1(Cc2ccccc2)CCCN(Cc2cn[nH]c2-c2ccc(F)cc2)C1 (configuration not stated)	+	MTase-Glo counter=2%
CC1CCCC(NC(=O)C2(C)Cn3c(nc4ccccc43)C(=O)N2CCc2ccc(Cl)cc2)C1C (configuration not stated)	i
O=C(CCC[C@@H]1[C@H]2CCCN3CCC[C@@H](CN1Cc1ccccc1)[C@@H]23)Nc1cccnc1	+	MTase-Glo counter=-4%
C[C@H](/C=C/[C@@]1(O)[C@H](C)CC(=O)CC1(C)C)O[C@@H]1O[C@H](CO[C@@H]2OC[C@@H](O)[C@H](O)[C@H]2O)[C@@H](O)[C@H](O)[C@H]1O	i
C=CCn1c(=O)c2c(nc(-c3ccc(S(=O)(=O)O)cc3)n2C)n(C)c1=O	i
CCOC(=O)Cc1ccc(NC(=O)N2Cc3c(sc4c3CCCC4)-n3cccc3C2c2cccc(F)c2)cc1 (configuration not stated)	i
COC(=O)c1cc2n(n1)CC(C)(C(=O)NC1CCC(C)CC1)N(c1cccc(C)c1C)C2=O (configuration not stated)	i
CCc1ccc(NC(=O)CSc2nnc3[nH]c(=O)c(C(C)(C)C)nn23)cc1	i
CC(=O)Nc1c2n(c3ccc(C)cc13)CC(C)(C(=O)NC1CCCCCC1)N(C1CCCC1)C2=O (configuration not stated)	i
CCC(O)C1CCN(C(=O)c2cnn3cc(CN(CC)CC)cnc23)CC1 (configuration not stated)	i
Cn1c(=O)c2ccc(C(=O)NC3CCCC3)cc2n2c(=O)n(CC(=O)Nc3ccccc3F)nc12	i
COC1OC(=O)C2=C1C1(C)CCCC(C)(C)C1CC2O (configuration not stated)	i
CCOC(=O)c1cc2n(n1)CC(C)(C(=O)NC1CCCCC1)N(Cc1ccccc1OCC)C2=O (configuration not stated)	i
Cc1ccc2c(c1)c(-n1cccc1)c1n2CC(C)(C(=O)NC2CCC(C)CC2)N(Cc2ccc(Cl)cc2)C1=O (configuration not stated)	i
O=C(CCc1nnc2n(Cc3ccc(F)cc3)c(=O)c3ccccc3n12)NC1CC1	i
CC1CCC(NC(=O)C2(C)Cn3c(cc4occc43)C(=O)N2Cc2cccc(Br)c2)CC1 (configuration not stated)	i
Cn1cnc2c(=O)oc3ccc(S(=O)(=O)NCCc4ccc(Cl)cc4)cc3c21	i
